The source of these data is PubChem BioAssay (EPA / NIEHS).

Usually AC50 stands for the midpoint of the concentration-response curve, whichever way the signal moves.

The nature of test [1]: ATG_CRE_CIS: Attagene CIS-FACTORIAL HepG2 Assay for human cAMP Responsive Element (CRE) binding protein 3 (AID 2282926). Conditions: HepG2 CRE cis-reporter, Attagene multiplexed mRNA; actives raise or lower the signal. The essentials: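 We dosed HepG2 cells bearing multiple cis-promoter reporter units for 24 h and measured reporter mRNA by RT-PCR with capillary electrophoresis detection. Bidirectional concentration-response fitting used DMSO as negative control.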

The target in test [2] is CCAAT/enhancer-binding protein beta (Homo sapiens) (UniProt P17676). Description: ATG_C_EBP_CIS: Attagene CIS-FACTORIAL HepG2 Assay for human CCAAT/Enhancer Binding Protein (C/EBP) beta (AID 2282927). Conditions: HepG2 Attagene cis-factorial transcription factor reporter; actives raise or lower the signal. In a few lines:
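Transiently transfected HepG2 (MRTU library, endogenous TF-driven promoters); 24 h dosing; total RNA → oligo(dT) RT → PCR → 6-FAM primer extension → HpaI digest → CE; fit bidirectionally vs DMSO.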

The nature of test [3]: ATG_CMV_CIS: Attagene CIS-FACTORIAL HepG2 Assay for human CMV (Internal Marker) (AID 2282928).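 Also: endpoint acts as a background internal control marker rather than a target.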 Conditions: HepG2 CMV promoter reporter, transcription factor profiling; actives raise or lower the signal. In a few lines:
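After transient transfection of HepG2 with reporter transcription units driven by cis-regulatory promoters, cells receive test chemical for 24 h. Labeled reporter amplicons, digested with HpaI, are sized and quantified by capillary electrophoresis against DMSO.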

The nature of test [4]: ATG_DR4_LXR_CIS: Attagene CIS-FACTORIAL HepG2 Assay for human Liver X Receptor (LXR), DR4 submotif (AID 2282929). Conditions: HepG2 Attagene DR4 cis-reporter, mRNA transcription; actives raise or lower the signal. The essentials:
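DR4 cis-reporter in HepG2, 24 h exposure. Detection: RT-PCR, 6-FAM labelling, CE fragment analysis. Endpoint fitted bidirectionally, DMSO = baseline.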

In test [5] the target is Aryl hydrocarbon receptor (Homo sapiens) (UniProt P35869). Description: ATG_Ahr_CIS: Attagene CIS-FACTORIAL HepG2 Assay for human Aryl Hydrocarbon Receptor (Ahr) (AID 2282930). Conditions: HepG2 AhR cis-factorial reporter transcription; actives raise or lower the signal. In a few lines: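 Read-out: reporter mRNA quantified by RT-PCR with fluorescent primer extension and capillary electrophoresis. Human HepG2 liver cells carried transfected cis-promoter reporter units and were exposed to chemical for 24 h; gain or loss fitted relative to DMSO.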

Test [6] is described as follows: ATG_AP_1_CIS: Attagene CIS-FACTORIAL HepG2 Assay for human Activator Protein 1 (AP-1) (AID 2282931). Conditions: HepG2 Attagene cis-factorial AP-1 reporter mRNA; actives raise or lower the signal. The essentials: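 Cis-regulated reporter units transiently expressed in HepG2 report endogenous transcription-factor activity. Signal: reporter mRNA at 24 h, via RT-PCR and fluorescent capillary electrophoresis. Endpoint derived by bidirectional fitting, DMSO as negative control.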

A short description of test [7]: ATG_AP_2_CIS: Attagene CIS-FACTORIAL HepG2 Assay for human Activator Protein 2 (AP-2) (AID 2282932). To be noted: HepG2 AP-2 cis-reporter, Attagene transcription factor profiling; actives raise or lower the signal. In a few lines:
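Multiplexed mRNA reporter assay in HepG2: cis-regulated units report endogenous factor activity after 24 h treatment. Fluorescence from capillary electrophoresis of RT-PCR products gives the signal, with DMSO as baseline.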

The nature of test [8]: ATG_BRE_CIS: Attagene CIS-FACTORIAL HepG2 Assay for human Bone Morphogenetic Protein (BMP) Response Element (BRE) (AID 2282933). Conditions: HepG2 BMP response element reporter, Attagene transcription factor profiling; actives raise or lower the signal. In a few lines: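 Transient MRTU transfection of human HepG2 liver cells; 24 h compound treatment; total RNA isolated, reverse-transcribed, PCR-amplified, 6-FAM labelled, HpaI-cut, capillary electrophoresis. DMSO = negative control/baseline, bidirectional fit.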

The nature of test [9]: APR_HepG2_NuclearSize_72hr: Apredica 72-hour HepG2 Assay for Nuclear Size (AID 2282925). To be noted: high-content imaging, actives raise or lower the signal. As for the experimental part: APR_HepG2_72hr is a cell-based, multiplexed-readout assay that uses HepG2, a human liver cell line, with measurements taken at 72 hours after chemical dosing in a 384-well plate.APR_HepG2_NuclearSize_72hr is one of 10 assay component(s) measured or calculated from the APR_HepG2_72hr assay. It is designed to make measurements of cell phenotype, a form of morphology reporter, as detected with fluorescence intensity signals by HCS Fluorescent Imaging technology.Data from the assay component APR_HepG2_NuclearSize_72hr was analyzed into 1 assay endpoint. This assay endpoint, APR_HepG2_NuclearSize_72hr, was analyzed with bidirectional fitting relative to DMSO as the negative control and baseline of activity. Using a type of morphology reporter, measures of all nuclear dna for gain or loss-of-signal activity can be used to understand the signaling at the nuclear-level. Furthermore, this assay endpoint can be referred to as a primary readout, because this assay has produced multiple assay endpoints where this one serves a signaling function. To generalize the intended target to other relatable targets, this assay endpoint is annotated to the cell morphology intended target family, where the subfamily is organelle conformation.
Cells were treated with dimethyl sulfoxide (DMSO) as a solvent control at a final concentration of 0.5% v/v or with compounds in DMSO with a resulting final DMSO concentration of 0.5% v/v. Compound treatment was done at concentrations of 0.39, 0.78, 1.56, 3.12, 6.24, 12.5, 25, 50, 100, and 200 uM in duplicate on each plate. Cells were treated with compounds for 1, 24, or 72 hr. Carbonyl […] m-chloro-phenylhydrazone (CCCP) and taxol were used as positive controls for mitochondrial function and cytoskeletal stability, respectively; DMSO served as the negative control for this experiment. Cells were fixed by the direct addition of 50 uL formaldehyde in Hank's Balanced Salt Solution (HBSS) to a final concentration of 3.7%. After incubation in the fixation medium for 30 min at room temperature (293-298 K), cells were rinsed twice with HBSS and treated with cell permeabilization buffer (16 uL of 0.5% Triton X-100) for 10 min at room temperature (293-298 K) before labeling. For mitochondrial membrane potential and mitochondrial measurements, pre-fixed cells were incubated with 50 uL of MitoTracker Red CMXRos (Invitrogen) at a concentration of 250 nM for 30 min before fixation. In the remaining cases, post-fixed cells were labeled by incubation with a multiplexed mixture of primary antibodies in HBSS for 60 min at room temperature (293-298 K) to detect immunoreactivity of c-Jun (1:500), phospho-histone H3 (1:100), phospho-histone H2A.x (1:200), p53 (1:400), alpha-tubulin (1:200) and Hoechst 33342 (2 ug/mL). Cells were labeled for multiplexed imaging on two separate plates: a) Hoechst 33342, MitoTracker Red, phospho-histone H3, and alpha-tubulin, and b) Hoechst 33342, phospho-histone H2A.x, and c-Jun. A final rinse with HBSS (50 uL) was performed before analysis. The primary and secondary antibodies for the proteins were phospho-histone H3 (rabbit anti-phospho-histone H3 and FITC-donkey anti-rabbit IgG), phospho-histone H2A.x (mouse anti-phospho-histone H2A.x and FITC-donkey anti-mouse IgG), c-Jun (rabbit anti-phospho-c-Jun and Cy3-donkey anti-rabbit IgG), p53 (sheep anti-p53 and Cy5-donkey anti-sheep IgG), alpha-tubulin (mouse anti-alpha-tubulin and Cy5-donkey anti-mouse IgG). […]

Test [10] has as its target Retinoic acid receptor alpha (Homo sapiens) (UniProt P10276). Description: ATG_DR5_RAR_CIS: Attagene CIS-FACTORIAL HepG2 Assay for human Retinoic Acid Receptor Alpha (RARE), DR5 submotif (AID 2282934). Conditions: HepG2 Attagene cis-factorial RARE DR5 reporter, mRNA; actives raise or lower the signal. In a few lines:
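Read-out: DR5-driven reporter transcript measured by RT-PCR, 6-FAM primer extension, HpaI digest and capillary electrophoresis. Human HepG2 liver cells carry transiently transfected cis-element reporter constructs; dosing lasts 24 h. Gain or loss of signal fitted against DMSO baseline.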

SMILES strings stand for the structures. “And” between values parts separate entries of the source, which are not always exact repeats. Equal entries are not always repeated. Some structures have more than one record in an assay (separate samples or runs), and their calls can disagree. The source made the active and inactive calls. The calls were made as follows: active = hit-call score of the fitted dose curve at least 0.9, where 1 is the maximum; inactive = score below 0.9.

Retinoic acid receptor alpha (Homo sapiens), sequence (P10276 whole entry, looked up): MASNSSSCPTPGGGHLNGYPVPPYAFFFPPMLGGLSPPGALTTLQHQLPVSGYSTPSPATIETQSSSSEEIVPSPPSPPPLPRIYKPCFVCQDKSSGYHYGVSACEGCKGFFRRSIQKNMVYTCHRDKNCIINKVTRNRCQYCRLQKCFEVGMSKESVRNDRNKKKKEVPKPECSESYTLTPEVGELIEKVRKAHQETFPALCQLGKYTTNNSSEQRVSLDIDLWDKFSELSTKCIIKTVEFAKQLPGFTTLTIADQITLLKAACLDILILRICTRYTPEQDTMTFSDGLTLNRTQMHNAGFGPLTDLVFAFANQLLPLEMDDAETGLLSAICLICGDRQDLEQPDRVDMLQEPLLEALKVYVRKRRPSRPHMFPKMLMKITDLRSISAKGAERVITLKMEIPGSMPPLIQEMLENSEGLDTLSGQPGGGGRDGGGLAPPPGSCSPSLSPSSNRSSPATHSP
CCAAT/enhancer-binding protein beta (Homo sapiens), sequence (P17676 whole entry, looked up): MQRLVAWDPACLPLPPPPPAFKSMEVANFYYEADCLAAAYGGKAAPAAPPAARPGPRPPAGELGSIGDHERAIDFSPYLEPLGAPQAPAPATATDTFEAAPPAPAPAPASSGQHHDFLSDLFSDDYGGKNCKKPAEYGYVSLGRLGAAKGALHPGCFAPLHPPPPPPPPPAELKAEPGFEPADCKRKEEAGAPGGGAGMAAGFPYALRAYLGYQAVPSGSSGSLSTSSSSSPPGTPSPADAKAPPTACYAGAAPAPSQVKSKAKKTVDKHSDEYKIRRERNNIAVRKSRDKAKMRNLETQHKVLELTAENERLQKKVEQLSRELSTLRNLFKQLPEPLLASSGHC
Aryl hydrocarbon receptor (Homo sapiens), sequence (P35869 whole entry, looked up): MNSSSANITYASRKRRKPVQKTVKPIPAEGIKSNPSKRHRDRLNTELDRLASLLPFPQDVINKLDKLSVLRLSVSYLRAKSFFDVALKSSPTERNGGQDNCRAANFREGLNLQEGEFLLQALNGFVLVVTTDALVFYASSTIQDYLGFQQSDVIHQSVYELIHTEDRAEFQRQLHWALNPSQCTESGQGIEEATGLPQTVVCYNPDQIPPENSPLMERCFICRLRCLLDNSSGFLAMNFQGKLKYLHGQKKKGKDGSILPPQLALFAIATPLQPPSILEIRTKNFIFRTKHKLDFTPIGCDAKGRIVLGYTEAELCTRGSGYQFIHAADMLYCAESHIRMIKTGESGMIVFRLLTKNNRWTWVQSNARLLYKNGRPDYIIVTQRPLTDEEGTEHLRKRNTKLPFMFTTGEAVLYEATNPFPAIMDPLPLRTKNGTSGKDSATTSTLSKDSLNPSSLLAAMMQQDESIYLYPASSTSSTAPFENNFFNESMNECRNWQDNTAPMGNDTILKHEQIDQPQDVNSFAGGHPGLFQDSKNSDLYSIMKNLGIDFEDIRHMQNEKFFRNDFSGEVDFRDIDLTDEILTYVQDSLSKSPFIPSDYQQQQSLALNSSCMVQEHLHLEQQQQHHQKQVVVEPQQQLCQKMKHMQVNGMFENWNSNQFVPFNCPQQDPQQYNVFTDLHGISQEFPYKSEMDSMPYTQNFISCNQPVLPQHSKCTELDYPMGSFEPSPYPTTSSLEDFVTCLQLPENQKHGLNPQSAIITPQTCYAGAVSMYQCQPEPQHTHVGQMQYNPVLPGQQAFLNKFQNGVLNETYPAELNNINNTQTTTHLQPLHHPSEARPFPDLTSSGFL

Take `CCNC(=S)NCC`: the call in [1], in test [2], in [3], in [4], in [5] and in test [6] was inactive. The compound was called inactive in test [7] and in test [8].
`CC1=CCC(=C(C)C)CC1`: the result in [1], in test [2], in [3], in [4], in test [5] and in test [6] was inactive. Also, the call in test [7] and in [8] was inactive.
Turning to `CC(O)CNCC(C)O` (configuration not stated), the result in test [1], in test [2], in test [3], in test [4], in test [5] and in [6] was inactive. Also, the result in [7] and in test [8] was inactive.
As to `FC(F)(F)c1ccc(Cl)c(Cl)c1`, the result in test [1], in [2], in test [3], in test [4], in [5] and in test [6] was inactive. Besides, the outcome in test [7] and in test [8] was inactive.
Regarding `CC1=C(C=O)C(C)(C)CCC1`, the result in [1], in test [2], in test [3], in test [4], in test [5] and in test [6] was inactive. Also, the compound was called inactive in test [7] and in [8].
On to `C[C@]12CC[C@@H]3c4ccc(O)cc4CC[C@H]3[C@@H]1CC[C@@H]2O`, for which the outcome in test [9], in test [1], in [2], in [3], in test [4] and in test [5] was inactive. Further, the compound was classed as inactive in [6], in [7], in test [8] and in test [10]. Further, the AC50 in [3] was 19.5 µM (active) [middle of 4 runs]; in test [5] it was 27.7 µM (active) and 62.5 µM (active); in [7], 65.8 µM (active).
With `C=CC(C)(CCC=C(C)C)OC(=O)CC` (configuration not stated), the call in test [1], in test [2], in [3], in test [4], in test [5] and in test [6] was inactive. The compound was called inactive in test [7] and in test [8].
As to `O=C1CCCCCCCCCCCC(=O)OCCO1`, the result in test [1], in test [2], in [3], in [4], in test [5] and in [6] was inactive. Also, the call in test [7] and in test [8] was inactive.
With `CC1(C)CC(=O)CC(C)(C)N1`, the compound was classed as inactive in test [1], in [2], in [3], in test [4], in test [5] and in test [6]. The outcome in test [7] and in test [8] was inactive.
In the case of `C1CCCNCC1`, the compound was classed as inactive in [1], in test [2], in test [3], in test [4], in [6] and in test [7]. For the same compound, in test [8], the result was inactive. Moreover, the AC50 in [5] was 62.5 µM (active).
Take `CCC(=O)OC/C=C(\C)CCC=C(C)C`: the call in test [1], in [2], in [3], in test [4], in test [5] and in [6] was inactive. The outcome in test [7] and in [8] was inactive.
On to `CC(=O)c1cccnc1`, for which the result in test [1], in test [2], in test [3], in test [4], in [5] and in [6] was inactive. Further, the compound was called inactive in test [7] and in test [8].
As to `CCCOC(=O)CC`, the result in test [1], in [2], in test [3], in [4], in [5] and in test [6] was inactive. Besides, the outcome in [7] and in [8] was inactive.
Take `C=C1CC[C@H]2O[C@]2(C)CC[C@@H]2[C@@H]1CC2(C)C`: the call in [1], in [2], in [4], in test [5], in [6] and in test [7] was inactive. The outcome in [8] was inactive. For the same compound, the AC50 in test [3] was 191 µM (active).
